Structures can show the parent of a compound that is named as a salt.
Tested on: Haemophilus parainfluenzae
Assay: growth AUC normalised to DMSO control (fraction of control); higher = less growth inhibition, active = hit call of the paper
Conditions: 20 µM;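 active = AUC significantly below DMSO controls by Student t-fit with adjusted P under 0.01; inactive = not significantly reduced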
Outline: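 For the AUC endpoint, growth curves were integrated by the trapezoidal rule up to the exponential-to-stationary transition and normalised to DMSO controls on the same plate. The curves came from OD578 readings taken hourly for 24 h, in three biological replicates. Pathogens had been passaged anaerobically twice and inoculated at an OD578 of 0.01 into pre-reduced mGAM plates carrying 20 μM compound and 1% DMSO, sealed with breathable membranes. Medium for Haemophilus parainfluenzae also contained hemin and NAD.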

Q: `CC(C[N+](C)(C)C)OC(N)=O` (centres undefined) [Bethanechol chloride] was tested. Which “growth AUC normalised to DMSO control” value did it give?
A: 1 (inactive)

Q: `CCCc1cc(C(N)=S)ccn1` [Prothionamide] was tested. Which “growth AUC normalised to DMSO control” value did it give?
A: 1.04 (inactive)

Q: How did the “growth AUC normalised to DMSO control” value turn out when `Nc1ccc(/N=N/c2ccccc2)c(N)n1` [Phenazopyridine hydrochloride] was run?
A: 0.922 (inactive)

Q: Which “growth AUC normalised to DMSO control” value does the source give for `CC(=O)CC(c1ccc([N+](=O)[O-])cc1)c1c(O)c2ccccc2oc1=O` (centres undefined) [Acenocoumarol] here?
A: 0.992 (inactive)

Q: How did the “growth AUC normalised to DMSO control” value turn out when `CC(=O)NCCCS(=O)(=O)O` [Acamprosate calcium] was run?
A: 0.988 (inactive)

Q: Which “growth AUC normalised to DMSO control” value does the source give for `COc1cc2nc(N(C)CCCNC(=O)C3CCCO3)nc(N)c2cc1OC` (centres undefined) [Alfuzosin hydrochloride] here?
A: 1.03 (inactive)

Q: With `CCOC(=O)[C@H](CCc1ccccc1)N[C@@H](C)C(=O)N1Cc2ccccc2C[C@H]1C(=O)O` [Quinapril hydrochloride] as the compound, how does the “growth AUC normalised to DMSO control” value read?
A: 0.952 (inactive)

Q: With `C[C@]12CC[C@@H]3c4ccc(O)cc4C[C@@H](CCCCCCCCC[S+]([O-])CCCC(F)(F)C(F)(F)F)[C@H]3[C@@H]1CC[C@@H]2O` (some centres undefined) [Fulvestrant] as the compound, how does the “growth AUC normalised to DMSO control” value read?
A: 1.32 (inactive)

Q: `CC1=C(/C=C/C(C)=C/C=C/C(C)=C/C(=O)O)C(C)(C)CCC1` [Retinoic acid] was tested. Which “growth AUC normalised to DMSO control” value did it give?
A: 0.995 (inactive)

Q: With `C=CCc1ccccc1OCC(O)CNC(C)C` (centres undefined) [Alprenolol hydrochloride] as the compound, how does the “growth AUC normalised to DMSO control” value read?
A: 1.06 (inactive)

Q: Which “growth AUC normalised to DMSO control” value does the source give for `COc1ccc2cc(CCC(C)=O)ccc2c1` [Nabumetone] here?
A: 0.997 (inactive)

Q: `CC(C)(O)c1ccccc1CC[C@@H](SCC1(CC(=O)O)CC1)c1cccc(/C=C/c2ccc3ccc(Cl)cc3n2)c1` [Montelukast] was tested. Which “growth AUC normalised to DMSO control” value did it give?
A: 0.964 (inactive)

Q: Which “growth AUC normalised to DMSO control” value does the source give for `CNCCc1ccccn1` [Betahistine mesylate] here?
A: 0.962 (inactive)

Q: How did the “growth AUC normalised to DMSO control” value turn out when `CCN1CCCC1CNC(=O)c1cc(S(=O)(=O)CC)c(N)cc1OC` (centres undefined) [Amisulpride] was run?
A: 0.997 (inactive)

Q: For `CC1(C)O[C@@H]2C[C@H]3[C@@H]4CCC5=CC(=O)CC[C@]5(C)[C@@]4(F)[C@@H](O)C[C@]3(C)[C@]2(C(=O)CCl)O1` [Halcinonide], which “growth AUC normalised to DMSO control” value is on record?
A: 1 (inactive)

Q: How did the “growth AUC normalised to DMSO control” value turn out when `CC(C)(C)C(=O)OCOC(=O)[C@@H]1N2C(=O)[C@@H](/N=C/N3CCCCCC3)[C@H]2SC1(C)C` [Pivmecillinam hydrochloride] was run?
A: 0.825 (inactive)

Q: With `CN1CCN(CCCN2c3ccccc3Sc3ccc(C(F)(F)F)cc32)CC1` [Trifluoperazine dihydrochloride] as the compound, how does the “growth AUC normalised to DMSO control” value read?
A: 0.927 (inactive)

Q: With `Cc1cc(=O)n(-c2ccccc2)n1C` [Antipyrine] as the compound, how does the “growth AUC normalised to DMSO control” value read?
A: 0.988 (inactive)

Q: For `CC(C)NCC(O)c1cc(O)cc(O)c1` (centres undefined) [Metaproterenol sulfate], which “growth AUC normalised to DMSO control” value is on record?
A: 0.99 (inactive)

Q: How did the “growth AUC normalised to DMSO control” value turn out when `Cc1c(N)c(=O)n(-c2ccccc2)n1C` [Ampyrone] was run?
A: 1 (inactive)

Q: With `CC(=O)c1ccc2c(c1)N(CCCN1CCC(CCO)CC1)c1ccccc1S2` [Piperacetazine] as the compound, how does the “growth AUC normalised to DMSO control” value read?
A: 1.09 (inactive)

Q: How did the “growth AUC normalised to DMSO control” value turn out when `CC(C)(C)c1ccc(C(O)CCCN2CCC(C(O)(c3ccccc3)c3ccccc3)CC2)cc1` (centres undefined) [Terfenadine] was run?
A: 0.88 (inactive)

Q: How did the “growth AUC normalised to DMSO control” value turn out when `Nc1nc(=S)c2ncn([C@@H]3O[C@H](CO)[C@@H](O)[C@H]3O)c2[nH]1` [Thioguanosine] was run?
A: 0.973 (inactive)

Q: `CC#C[C@]1(O)CC[C@H]2[C@@H]3CCC4=CC(=O)CCC4=C3[C@@H](c3ccc(N(C)C)cc3)C[C@@]21C` [Mifepristone] was tested. Which “growth AUC normalised to DMSO control” value did it give?
A: 0.994 (inactive)

Q: `Cc1cccc(C)c1NC(=O)CN1CCN(CCCC(c2ccc(F)cc2)c2ccc(F)cc2)CC1` [Lidoflazine] was tested. Which “growth AUC normalised to DMSO control” value did it give?
A: 1.02 (inactive)

Q: How did the “growth AUC normalised to DMSO control” value turn out when `COC(=O)[C@@H]1[C@H]2C[C@H]3c4[nH]c5ccccc5c4CCN3C[C@@H]2CC[C@@H]1O` [Yohimbine hydrochloride] was run?
A: 0.971 (inactive)

Q: Which “growth AUC normalised to DMSO control” value does the source give for `CN(C)CCC(c1ccccc1)c1ccccn1` (centres undefined) [Pheniramine maleate] here?
A: 0.999 (inactive)

Q: For `CCn1cc(C(=O)O)c(=O)c2ccc(C)nc21` [Nalidixic acid sodium salt], which “growth AUC normalised to DMSO control” value is on record?
A: 0.813 (active)

Q: How did the “growth AUC normalised to DMSO control” value turn out when `O=c1[nH]cc(F)c(=O)[nH]1` [5-fluorouracil] was run?
A: 0.654 (active)

Q: How did the “growth AUC normalised to DMSO control” value turn out when `NC(=O)OCC(O)COc1ccc(Cl)cc1` (centres undefined) [Chlorphensin carbamate] was run?
A: 1.01 (inactive)

Q: `COc1ccccc1N1CCN(CCCNc2cc(=O)n(C)c(=O)n2C)CC1` [Urapidil hydrochloride] was tested. Which “growth AUC normalised to DMSO control” value did it give?
A: 0.979 (inactive)

Q: `O=C(CCCN1CCC(O)(c2ccc(Cl)cc2)CC1)c1ccc(F)cc1` [Haloperidol] was tested. Which “growth AUC normalised to DMSO control” value did it give?
A: 0.951 (inactive)

Q: How did the “growth AUC normalised to DMSO control” value turn out when `CN(C)CCN(Cc1ccc(Cl)cc1)c1ccccn1` [Chloropyramine hydrochloride] was run?
A: 1.03 (inactive)

Q: `CC(CN(C)C)C(C)(O)Cc1ccc(Cl)cc1` (centres undefined) [Clobutinol hydrochloride] was tested. Which “growth AUC normalised to DMSO control” value did it give?
A: 0.963 (inactive)

Q: For `CN1CCC(OC(c2ccccc2)c2ccccc2)CC1` [Diphenylpyraline hydrochloride], which “growth AUC normalised to DMSO control” value is on record?
A: 0.996 (inactive)

Q: Which “growth AUC normalised to DMSO control” value does the source give for `CC(=O)O[C@H]1C[C@@H]2CC[C@@H]3[C@H](CC[C@@]4(C)[C@H]3C[C@H]([N+]3(C)CCCCC3)[C@@H]4OC(C)=O)[C@@]2(C)C[C@@H]1N1CCCCC1` [Vecuronium bromide] here?
A: 1.05 (inactive)

Q: How did the “growth AUC normalised to DMSO control” value turn out when `CCOC(=O)/C=C(C)/C=C/C=C(C)/C=C/c1c(C)cc(OC)c(C)c1C` [Etretinate] was run?
A: 1.03 (inactive)

Q: `O=C1c2ccccc2S(=O)(=O)N1CCCCN1CCN(c2ncccn2)CC1` [Ipsapirone] was tested. Which “growth AUC normalised to DMSO control” value did it give?
A: 0.979 (inactive)

Q: `O=C1CC2(CCCC2)CC(=O)N1CCCCN1CCN(c2ncccn2)CC1` [Buspirone hydrochloride] was tested. Which “growth AUC normalised to DMSO control” value did it give?
A: 1.09 (inactive)

Reference: the supplement of paper PMC12350171
